BoNT-F LC inh = blocks Botulinum neurotoxin F light chain protease | Multiplex microsphere protease cleavage assay, flow cytometry | inhibition, % at 10 µM | hit rate 0.22% among 360,000; in the data active = inhibition above about 35%, passing the limit was not always enough; inconclusive = no clear call, values can overlap the other calls; note: plate controls were buffer without enzyme for full effect and enzyme alone for no effect
Bead autofluor = compound fluorescence in toxin protease inhibitor counterscreen | compound autofluorescence counterscreen, microsphere flow cytometry; hits give high values | fluorescence intensity (concentration not given with the values) | hit rate 3.1% among 360,000; in the data active = fluorescence intensity above about 16000; inconclusive = no clear call, values can overlap the other calls
BH1578 lux ind = inducers of Vibrio cholerae quorum light production without autoinducers. V. cholerae BH1578 lux reporter, luminescence, 6 h. hit rate 0.16% among 350,000. activation, % at 18.7 µM; in the data active = activation mostly above about 9.7%, no sharp cut-off; inconclusive = no clear call, values can overlap the other calls; inactive = mostly below about 3.7%
BoNT-A LC inh2 = blocks Botulinum neurotoxin A light chain protease. hit rate 0.17% among 360,000. multiplex microsphere protease substrate cleavage, flow cytometry. inhibition, % at 10 µM; note: plate controls were buffer without enzyme for full effect and enzyme alone for no effect
Anthrax LF prot = blocks Bacillus anthracis lethal factor protease; inhibition, % at 10 µM; multiplex microsphere protease cleavage assay, LF; P15917; hit rate 0.12% among 360,000; note: plate controls were buffer without enzyme for full effect and enzyme alone for no effect
MazEF act = increases E. coli MazEF RNase cleavage of RNA. hit rate 0.32% among 350,000. FAM/BHQ RNA-DNA oligo cleavage fluorescence, 5 h. P0AE70. activation, % at 20 µM; in the data active = activation above about 50%
BoNT-A LC CP1 = blocks botulinum neurotoxin A light chain protease. shares compounds with BoNT-F LC inh. multiplex microsphere protease assay, flow cytometry. inhibition, % at 10 µM. hit rate 3% among 720. AID 602139; in the data active = inhibition above about 32%
BoNT-F LC CP1 = blocks botulinum neurotoxin F light chain protease. shares compounds with BoNT-F LC inh. AID 602140. inhibition, % at 10 µM. 720 tested, under 10 active. multiplex microsphere protease cleavage assay, flow cytometry; call rule not given here
LF protease CP1 = blocks anthrax lethal factor protease. shares compounds with BoNT-F LC inh. 720 tested, under 10 active. inhibition, % at 10 µM. multiplex microsphere protease cleavage assay, LF; call rule not given here
An asterisk follows results filed as active; i = inactive; ? = inconclusive; nt = not tested or not shown. This is a sample that favours compounds with a hit; in the whole collection about 3.9% have one here. Cut-off read from the data, not from the text of the source, unless noted: active = inhibition above about 30%; inconclusive = no clear call, values can overlap the other calls; inactive = below that.

SMILES	BoNT-F LC inh	Bead autofluor	BH1578 lux ind	BoNT-A LC inh2	Anthrax LF prot	MazEF act	BoNT-A LC CP1	BoNT-F LC CP1	LF protease CP1
Cn1nc(C(F)(F)F)c(/C=N/OC(=O)c2ccc(Cl)cc2)c1Cl	-9.5	5777	i	-0.2	-11.8	-1.0	nt	nt	nt
CCOc1cc(/C=C2\NC(=O)NC2=O)ccc1OC(C)C(=O)O (centres undefined)	?	4090	-0.4	0.3	7.9	-29.9	nt	nt	nt
O=C1C2C3C=CC(CC3)C2C(=O)N1c1ccc(Cl)cc1Cl (centres undefined)	60.3*	4588	-2.4	3.3	2.9	11.4	-1.4	-6.1	-0.9
Nc1ccc(-c2nnn(CC(=O)N3CCCCC3)n2)cc1	?	3071	i	1.2	46.5*	3.6	-0.9	-2.3	-4.5
CCc1nnc(NC(=O)COc2ccccc2[N+](=O)[O-])s1	?	3114	-0.4	-6.5	30.1*	6.2	1.3	2.6	2.0
Cn1cnnc1SCC(=O)Nc1ccc(S(N)(=O)=O)cc1	37.4*	2989	i	0.7	33.8*	9.7	-0.8	-0.2	-0.4
C[C@H]1COc2cc(N(C)CCO)ccc2S(=O)(=O)N1	0.6	5030	nt	0.5	-2.3	nt	nt	nt	nt
FC(F)(F)c1ccc(CNCCc2ccc3c(c2)OCO3)cc1	71.4*	3048	-1.3	4.9	2.5	0.2	1.0	-5.7	0.8
O=C(O)Cc1ccc(C(=O)c2ccccc2)s1	-14.0	3015	i	1.0	-1.4	1.8	nt	nt	nt
CCOC(=O)CCCCC(=O)c1[nH]c(=O)[nH]c1CSc1nc2ccccc2[nH]1	36.5*	7134	i	5.0	0.3	-11.2	-0.4	-5.9	-3.2
COC(=O)[C@]1(Cc2ccccc2)N[C@H](CN(C)C(=O)c2ccc(F)cc2)[C@@H]2C(=O)N(Cc3ccccc3)C(=O)[C@@H]21	-7.0	3670	i	-0.7	-3.4	-1.4	nt	nt	nt
Cc1ccc(-c2csc3nc4c5ccccc5c(NCCCN(C)C)nn4c(=O)c23)cc1	-1.7	5593	-0.9	36.4*	12.9	-15.2	11.3	-12.5	4.1
Cc1ccc2nc(SCC(=O)O)nc(C)c2c1	39.7*	4380	i	3.4	7.0	5.8	-0.9	-6.5	-3.9
Cc1csc(NC(=O)CSc2nc3sc(C)c(C)c3c(=O)[nH]2)n1	-7.7	3198	-1.8	0.6	-2.4	-13.5	nt	nt	nt
O=C(Cn1cnc2sc(-c3ccccc3)cc2c1=O)NCCc1ccccc1	44.7*	4551	0.0	0.9	0.3	-27.8	1.2	2.5	1.7
COC(=O)c1sc2nc(C)c([N+](=O)[O-])c(C)c2c1N	-0.7	2034	-0.3	0.5	-0.3	1.9	nt	nt	nt
OC(CNCc1ccccc1F)COc1cccc2ccccc12 (centres undefined)	35.4*	3445	-0.3	2.3	5.8	8.2	0.6	-8.4	0.2
O=[N+]([O-])c1ccccc1NC1CCN(Cc2ccccc2)CC1	-9.7	4712	2.0	-0.3	-10.8	-5.2	nt	nt	nt
COc1ccc(NC(=O)C2CC(c3ccc(Cl)cc3)=NO2)cc1 (centres undefined)	-0.7	3152	i	0.5	45.4*	6.3	0.4	-5.8	-2.1
CC(NC(=O)C1CCC(=O)N1Cc1ccccc1Cl)c1ccccc1 (centres undefined)	31.3	4075	-0.1	1.4	-6.7	4.2	nt	nt	nt
O=[N+]([O-])c1cccc(N/N=C/c2cccc(O)c2O)c1	13.6	4119	i	0.1	0.1	5.3	nt	nt	nt
O=S(=O)(NC1CC1)c1ccc(Br)cc1N1CCC[C@H]1CO	-6.6	4005	i	-0.8	0.1	1.4	nt	nt	nt
O=C1NC(=O)C2(CCCCCCCCCCC2)N1	3.1	6183	-0.5	-0.5	-0.7	3.6	nt	nt	nt
CN(c1cccc(NC(=O)CN(c2cccc(Cl)c2)S(=O)(=O)c2ccccc2)c1)S(C)(=O)=O	-3.5	1887	1.3	0.5	-0.4	-2.3	nt	nt	nt
Cc1ccc2cc(C(c3nnnn3C(C)(C)C)N3CCCCCC3)c(=O)[nH]c2c1 (centres undefined)	5.4	10312	i	1.1	-1.7	-0.4	0.0	-0.4	-3.5
SMILES	BoNT-F LC inh	Bead autofluor	BH1578 lux ind	BoNT-A LC inh2	Anthrax LF prot	MazEF act	BoNT-A LC CP1	BoNT-F LC CP1	LF protease CP1
N#CC1=C(N)C2=C(N3CCCCC3)CCCC2C1(C#N)C#N (centres undefined)	-43.0	3834	0.1	-2.8	-13.1	-2.9	nt	nt	nt
C[n+]1cn(CC(O)COCc2ccccc2)c2ccccc21 (centres undefined)	-2.4	10066	-2.8	0.5	-0.1	1.3	nt	nt	nt
CCC(C)(C)n1nnnc1C(c1cc2cc(C)ccc2[nH]c1=O)N1CCCC1 (centres undefined)	6.4	21937*	i	?	-9.1	-15.1	-1.0	1.4	-2.3
COc1ccc(C)cc1N(CC(=O)N1CCOCC1)S(C)(=O)=O	35.7*	4074	-0.8	-3.0	14.0	6.7	-0.1	0.0	-4.9
CS(=O)(=O)N1N=C(c2ccccc2)CC1c1ccc2c(c1)OCO2 (centres undefined)	-19.5	19512*	-0.3	70.4*	9.9	235.9*	49.5*	nt	-26.0
CN(CC(=O)Nc1cccc(F)c1)C(=O)c1cccnc1Sc1ccccc1Cl	0.4	?	i	37.8*	0.6	-7.1	1.8	5.9	4.7
O=C(c1ccccc1)N1CCCC(C(=O)N2CCN(c3ccccc3)CC2)C1 (centres undefined)	?	3990	i	-6.6	33.8*	-6.9	0.0	-3.2	-2.7
Cc1nn(-c2ccccc2)c(C)c1/C=N/NC(=O)c1cc(-c2cccs2)[nH]n1	-9.1	1994	i	0.1	-5.1	0.3	nt	nt	nt
CCOc1ccc(-c2nc(CSc3nncs3)cs2)cc1OC	40.6*	?	-6.2	25.4	-28.1	6.2	-0.9	-6.2	-7.5
CC(=O)Oc1ccc(C(=O)O)cc1OC(C)=O	0.4	9034	i	1.5	-6.9	-17.9	nt	nt	nt
CCC(C)(C)n1nnnc1C(C(C)C)N(Cc1ccco1)Cc1cc2cc3c(cc2[nH]c1=O)OCO3 (centres undefined)	37.9*	10857	-0.5	32.8*	-17.1	-1.8	-0.1	0.6	-6.7
CCOC(=O)c1cnn(CCOC(=O)C(C)(C)C)c1NC(=O)C(C)(C)C	42.8*	9307	-0.2	36.0*	-24.9	-5.5	-0.1	-1.8	-3.4
COc1ccccc1C(=O)COC(=O)Cc1c[nH]c2ccccc12	32.8	5107	i	6.5	5.1	5.9	nt	nt	nt
COc1ccc(C(=O)Nc2ccc3c(c2)nc2n3CCSC2)cc1	38.1*	4353	i	6.9	2.4	3.5	-0.1	-1.3	-5.0
c1csc(-c2nc3nc4ccccc4nc3n2Cc2ccc3c(c2)OCO3)c1	25.2	2888	i	50.9*	34.4*	3.7	8.4	-8.5	4.0
N=c1sc2ccccc2n1-c1ccccc1	20.2	10239	i	32.3*	26.6	10.3	2.4	-0.1	1.9
O=C(Cc1cccc2ccccc12)NCCOc1ccccc1F	-1.3	3445	i	-0.3	-5.2	6.8	nt	nt	nt
CCOC(=O)CCCCC(=O)c1[nH]c(=O)[nH]c1C[n+]1ccc(C)cc1	-1.6	4458	i	0.4	-2.6	-2.5	nt	nt	nt

Screening data deposited in PubChem BioAssay by several laboratories.
